# What was measured:
# Test in all cases: DAPPL (digital affinity profiling via proximity ligation, sequencing); 10 mM Tris-HCl pH 7.5, 50 mM NaCl, 1 mM DTT, 4% glycerol, room temperature, 30 min; GST-TFs on glutathione beads, 16-mer random dsDNA library, 0.1% formaldehyde crosslink after washing; high values mean tight binding
# Conditions in all cases: protein: recombinant; tags: N-terminal GST; dsDNA, one strand shown
# GABPA = molecular target: T1, GABPA (Homo sapiens, UniProt Q06546 1-454)
# T1 sequence: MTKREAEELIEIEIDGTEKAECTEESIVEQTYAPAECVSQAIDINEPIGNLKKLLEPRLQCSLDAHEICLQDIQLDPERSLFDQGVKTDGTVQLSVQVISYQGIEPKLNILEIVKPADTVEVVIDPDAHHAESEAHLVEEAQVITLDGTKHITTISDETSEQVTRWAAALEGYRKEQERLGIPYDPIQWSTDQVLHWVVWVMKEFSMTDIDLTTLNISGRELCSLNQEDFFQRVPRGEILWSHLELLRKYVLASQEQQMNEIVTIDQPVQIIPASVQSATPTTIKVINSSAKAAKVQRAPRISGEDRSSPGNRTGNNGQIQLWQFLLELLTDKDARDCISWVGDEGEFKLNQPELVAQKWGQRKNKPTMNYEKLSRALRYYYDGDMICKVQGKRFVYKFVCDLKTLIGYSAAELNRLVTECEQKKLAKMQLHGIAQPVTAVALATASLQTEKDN
# Summary of the method: (§1)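 Human transcription factors fused to GST were expressed in yeast, captured on glutathione beads, given DNA barcodes and pooled with a GST-only negative control. Pools were incubated with 200 nmole of a 16-mer random double-stranded DNA library in Tris/NaCl/DTT/glycerol buffer at room temperature for 30 min. They were then washed, crosslinked with 0.1% formaldehyde, proximity-ligated (BsaI/T4 ligase, 1 h, 37 °C), PCR-amplified and sequenced on an Illumina NextSeq500. Binding signal is each 6-mer's read frequency for a factor divided by its frequency for the GST control.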
# ERG = molecular target: T2, ERG (Homo sapiens, UniProt P11308 1-479)
# T2 sequence: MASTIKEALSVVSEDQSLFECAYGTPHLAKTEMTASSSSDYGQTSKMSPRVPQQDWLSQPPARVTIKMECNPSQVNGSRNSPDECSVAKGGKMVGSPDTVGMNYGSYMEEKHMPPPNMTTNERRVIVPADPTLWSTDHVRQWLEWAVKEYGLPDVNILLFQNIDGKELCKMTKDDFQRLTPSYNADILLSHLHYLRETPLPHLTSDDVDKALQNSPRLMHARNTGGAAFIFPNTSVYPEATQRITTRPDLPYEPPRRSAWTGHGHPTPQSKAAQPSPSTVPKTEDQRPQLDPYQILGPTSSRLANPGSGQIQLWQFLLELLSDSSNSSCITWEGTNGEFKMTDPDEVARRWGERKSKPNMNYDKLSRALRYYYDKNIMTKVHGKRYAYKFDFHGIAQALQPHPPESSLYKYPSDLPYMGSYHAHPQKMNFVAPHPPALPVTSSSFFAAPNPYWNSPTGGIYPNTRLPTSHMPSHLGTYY
# Summary of the method: as §1
# EHF = molecular target: T3, EHF (Homo sapiens, UniProt Q9NZC4 1-300)
# T3 sequence: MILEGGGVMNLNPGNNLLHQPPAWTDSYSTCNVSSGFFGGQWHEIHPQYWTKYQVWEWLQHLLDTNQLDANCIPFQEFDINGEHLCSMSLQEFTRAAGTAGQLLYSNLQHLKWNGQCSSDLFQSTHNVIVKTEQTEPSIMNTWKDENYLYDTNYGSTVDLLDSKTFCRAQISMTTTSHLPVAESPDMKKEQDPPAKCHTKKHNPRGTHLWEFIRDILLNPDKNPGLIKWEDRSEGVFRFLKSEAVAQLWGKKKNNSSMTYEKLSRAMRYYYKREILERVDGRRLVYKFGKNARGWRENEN
# Summary of the method: as §1
# SPIB = SPIB (Homo sapiens, UniProt Q01892 1-262)
# SPIB, sequence (Q01892 whole entry): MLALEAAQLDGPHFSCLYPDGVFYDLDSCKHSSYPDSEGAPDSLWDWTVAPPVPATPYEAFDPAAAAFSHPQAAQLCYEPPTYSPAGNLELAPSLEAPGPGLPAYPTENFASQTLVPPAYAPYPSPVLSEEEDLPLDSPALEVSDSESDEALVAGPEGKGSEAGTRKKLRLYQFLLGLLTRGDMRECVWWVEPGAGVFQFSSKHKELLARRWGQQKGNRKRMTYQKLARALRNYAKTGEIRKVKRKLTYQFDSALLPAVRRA
# Summary of the method: as §1
# ETV5 = ETV5 (Homo sapiens, UniProt P41161 1-510)
# ETV5, sequence (P41161 whole entry): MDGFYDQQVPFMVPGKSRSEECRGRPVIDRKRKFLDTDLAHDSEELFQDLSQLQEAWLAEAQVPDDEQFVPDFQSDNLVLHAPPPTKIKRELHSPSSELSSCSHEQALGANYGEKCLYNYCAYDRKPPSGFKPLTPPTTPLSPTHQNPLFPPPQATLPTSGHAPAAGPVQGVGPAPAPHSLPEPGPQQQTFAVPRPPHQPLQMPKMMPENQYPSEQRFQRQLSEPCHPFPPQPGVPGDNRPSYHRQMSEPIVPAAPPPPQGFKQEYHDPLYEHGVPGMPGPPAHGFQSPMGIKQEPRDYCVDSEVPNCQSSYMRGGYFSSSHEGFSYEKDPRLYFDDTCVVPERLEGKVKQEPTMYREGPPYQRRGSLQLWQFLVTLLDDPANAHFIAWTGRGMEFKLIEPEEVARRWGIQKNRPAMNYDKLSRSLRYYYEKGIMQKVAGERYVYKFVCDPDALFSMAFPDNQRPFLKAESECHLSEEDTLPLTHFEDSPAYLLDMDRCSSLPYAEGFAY
# Summary of the method: as §1
# ELF4 = ELF4 (Homo sapiens, UniProt Q99607 1-663)
# ELF4, sequence (Q99607 whole entry): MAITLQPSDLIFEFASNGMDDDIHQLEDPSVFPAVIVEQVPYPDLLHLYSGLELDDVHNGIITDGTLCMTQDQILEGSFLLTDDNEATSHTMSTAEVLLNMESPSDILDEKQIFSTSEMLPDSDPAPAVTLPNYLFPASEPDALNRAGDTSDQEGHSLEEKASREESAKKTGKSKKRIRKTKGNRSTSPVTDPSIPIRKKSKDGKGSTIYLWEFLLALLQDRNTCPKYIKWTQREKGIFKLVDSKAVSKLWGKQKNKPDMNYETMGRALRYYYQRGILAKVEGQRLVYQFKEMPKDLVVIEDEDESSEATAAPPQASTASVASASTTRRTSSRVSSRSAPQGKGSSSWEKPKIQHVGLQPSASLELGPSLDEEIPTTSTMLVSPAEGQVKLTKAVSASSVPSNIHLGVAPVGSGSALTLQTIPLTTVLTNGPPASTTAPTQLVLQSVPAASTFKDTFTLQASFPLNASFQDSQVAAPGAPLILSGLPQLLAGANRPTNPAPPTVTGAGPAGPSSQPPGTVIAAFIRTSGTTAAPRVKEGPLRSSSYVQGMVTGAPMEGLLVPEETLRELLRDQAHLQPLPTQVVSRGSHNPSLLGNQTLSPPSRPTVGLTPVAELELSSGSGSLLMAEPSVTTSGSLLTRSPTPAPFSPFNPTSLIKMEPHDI
# Summary of the method: as §1
# ETV3L = molecular target: T4, ETV3L (Homo sapiens, UniProt Q6ZN32 1-361)
# T4 sequence: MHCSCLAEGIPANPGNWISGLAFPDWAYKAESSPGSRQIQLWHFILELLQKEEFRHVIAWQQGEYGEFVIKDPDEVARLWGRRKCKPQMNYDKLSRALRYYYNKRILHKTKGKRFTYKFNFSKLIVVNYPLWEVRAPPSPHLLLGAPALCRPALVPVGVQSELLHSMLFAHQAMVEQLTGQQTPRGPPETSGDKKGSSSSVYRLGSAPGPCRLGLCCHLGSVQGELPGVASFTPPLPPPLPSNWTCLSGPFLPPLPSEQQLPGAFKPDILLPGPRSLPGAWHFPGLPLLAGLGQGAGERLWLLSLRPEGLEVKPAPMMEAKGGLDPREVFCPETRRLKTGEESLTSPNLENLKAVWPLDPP
# Summary of the method: as §1
# ETS2 = molecular target: T5, ETS2 (Homo sapiens, UniProt P15036 1-469)
# T5 sequence: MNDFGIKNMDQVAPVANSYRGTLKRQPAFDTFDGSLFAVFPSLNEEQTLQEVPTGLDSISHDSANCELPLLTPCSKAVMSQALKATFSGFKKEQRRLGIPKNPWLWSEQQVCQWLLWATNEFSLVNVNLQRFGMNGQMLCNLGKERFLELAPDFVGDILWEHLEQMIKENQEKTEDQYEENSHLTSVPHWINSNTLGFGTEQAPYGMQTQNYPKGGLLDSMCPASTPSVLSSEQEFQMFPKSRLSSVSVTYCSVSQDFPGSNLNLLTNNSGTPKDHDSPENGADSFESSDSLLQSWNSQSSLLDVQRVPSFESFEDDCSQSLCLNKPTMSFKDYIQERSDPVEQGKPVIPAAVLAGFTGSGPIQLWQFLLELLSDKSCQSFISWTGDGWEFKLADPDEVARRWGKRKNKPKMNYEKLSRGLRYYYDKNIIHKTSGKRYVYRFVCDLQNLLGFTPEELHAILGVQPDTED
# Summary of the method: as §1
# ETV7 = molecular target: T6, ETV7 (Homo sapiens, UniProt Q9Y603 1-341)
# T6 sequence: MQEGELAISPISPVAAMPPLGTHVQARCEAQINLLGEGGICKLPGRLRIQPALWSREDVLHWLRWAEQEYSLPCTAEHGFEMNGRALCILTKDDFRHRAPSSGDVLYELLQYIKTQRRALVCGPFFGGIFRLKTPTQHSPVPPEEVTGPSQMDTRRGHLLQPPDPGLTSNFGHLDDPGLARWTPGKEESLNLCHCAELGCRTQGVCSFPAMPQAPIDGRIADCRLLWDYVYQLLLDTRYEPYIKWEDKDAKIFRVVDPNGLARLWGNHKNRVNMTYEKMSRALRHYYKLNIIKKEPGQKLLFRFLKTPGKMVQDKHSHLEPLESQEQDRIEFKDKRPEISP
# Summary of the method: as §1
# ETV3 = molecular target: T7, ETV3 (Homo sapiens, UniProt P41162-2 1-143)
# T7 sequence: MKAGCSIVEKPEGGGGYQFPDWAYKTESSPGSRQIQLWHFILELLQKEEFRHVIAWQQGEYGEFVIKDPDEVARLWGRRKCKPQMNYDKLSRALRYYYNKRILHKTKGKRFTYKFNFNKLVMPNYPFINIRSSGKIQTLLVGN
# Summary of the method: as §1
# ELK1 = molecular target: T8, ELK1 (Homo sapiens, UniProt P19419 1-428)
# T8 sequence: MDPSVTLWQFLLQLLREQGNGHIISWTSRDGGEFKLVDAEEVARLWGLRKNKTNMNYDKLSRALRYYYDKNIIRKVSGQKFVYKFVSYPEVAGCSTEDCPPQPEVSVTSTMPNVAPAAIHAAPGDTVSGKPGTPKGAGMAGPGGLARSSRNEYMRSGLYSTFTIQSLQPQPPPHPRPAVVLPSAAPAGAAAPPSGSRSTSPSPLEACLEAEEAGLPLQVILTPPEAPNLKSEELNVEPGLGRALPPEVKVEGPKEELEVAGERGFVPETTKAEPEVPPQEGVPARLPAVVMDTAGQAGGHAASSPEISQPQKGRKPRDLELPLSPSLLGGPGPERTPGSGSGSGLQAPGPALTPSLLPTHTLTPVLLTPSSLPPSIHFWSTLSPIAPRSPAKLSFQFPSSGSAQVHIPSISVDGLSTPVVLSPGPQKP
# Summary of the method: as §1
# ELF3 = molecular target: T9, ELF3 (Homo sapiens, UniProt P78545 1-371)
# T9 sequence: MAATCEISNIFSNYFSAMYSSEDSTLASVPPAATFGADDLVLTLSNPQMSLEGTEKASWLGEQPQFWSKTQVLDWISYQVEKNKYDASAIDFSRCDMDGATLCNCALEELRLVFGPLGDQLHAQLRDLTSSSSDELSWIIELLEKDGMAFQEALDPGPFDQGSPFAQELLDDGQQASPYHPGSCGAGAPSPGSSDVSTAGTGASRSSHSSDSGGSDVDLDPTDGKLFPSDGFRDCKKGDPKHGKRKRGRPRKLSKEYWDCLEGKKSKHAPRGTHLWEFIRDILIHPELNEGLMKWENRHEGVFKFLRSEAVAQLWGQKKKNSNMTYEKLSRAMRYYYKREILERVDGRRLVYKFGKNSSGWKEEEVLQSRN
# Summary of the method: as §1
# ERF = molecular target: T10, ERF (Homo sapiens, UniProt P50548 1-548)
# T10 sequence: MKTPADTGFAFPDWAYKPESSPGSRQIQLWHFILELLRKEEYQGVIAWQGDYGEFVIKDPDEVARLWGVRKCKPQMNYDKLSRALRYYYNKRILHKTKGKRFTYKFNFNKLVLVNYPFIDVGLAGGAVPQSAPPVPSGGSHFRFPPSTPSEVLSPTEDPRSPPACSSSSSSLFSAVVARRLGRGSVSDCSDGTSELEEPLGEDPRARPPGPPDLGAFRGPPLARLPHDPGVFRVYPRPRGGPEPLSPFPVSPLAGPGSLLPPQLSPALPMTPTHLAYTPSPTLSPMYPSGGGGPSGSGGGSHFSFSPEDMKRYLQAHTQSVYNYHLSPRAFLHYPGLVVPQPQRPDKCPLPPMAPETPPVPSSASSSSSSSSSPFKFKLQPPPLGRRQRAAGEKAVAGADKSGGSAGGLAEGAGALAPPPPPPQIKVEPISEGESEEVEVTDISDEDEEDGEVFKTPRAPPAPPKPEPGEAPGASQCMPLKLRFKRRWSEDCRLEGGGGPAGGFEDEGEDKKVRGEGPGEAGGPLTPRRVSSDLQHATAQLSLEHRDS
# Summary of the method: as §1
# SPDEF = molecular target: T11, SPDEF (Homo sapiens, UniProt O95238 1-335)
# T11 sequence: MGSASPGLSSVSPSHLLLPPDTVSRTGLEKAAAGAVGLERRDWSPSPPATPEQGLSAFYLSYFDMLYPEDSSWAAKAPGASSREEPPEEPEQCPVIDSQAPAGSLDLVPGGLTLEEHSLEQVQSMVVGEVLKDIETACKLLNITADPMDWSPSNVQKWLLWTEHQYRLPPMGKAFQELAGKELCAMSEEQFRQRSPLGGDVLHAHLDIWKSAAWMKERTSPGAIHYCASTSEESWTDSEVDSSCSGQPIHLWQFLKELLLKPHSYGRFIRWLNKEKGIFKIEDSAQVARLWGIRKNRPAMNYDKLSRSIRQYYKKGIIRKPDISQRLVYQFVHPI
# Summary of the method: as §1
# ETV6 = ETV6 (Homo sapiens, UniProt P41212 1-452)
# ETV6, sequence (P41212 whole entry): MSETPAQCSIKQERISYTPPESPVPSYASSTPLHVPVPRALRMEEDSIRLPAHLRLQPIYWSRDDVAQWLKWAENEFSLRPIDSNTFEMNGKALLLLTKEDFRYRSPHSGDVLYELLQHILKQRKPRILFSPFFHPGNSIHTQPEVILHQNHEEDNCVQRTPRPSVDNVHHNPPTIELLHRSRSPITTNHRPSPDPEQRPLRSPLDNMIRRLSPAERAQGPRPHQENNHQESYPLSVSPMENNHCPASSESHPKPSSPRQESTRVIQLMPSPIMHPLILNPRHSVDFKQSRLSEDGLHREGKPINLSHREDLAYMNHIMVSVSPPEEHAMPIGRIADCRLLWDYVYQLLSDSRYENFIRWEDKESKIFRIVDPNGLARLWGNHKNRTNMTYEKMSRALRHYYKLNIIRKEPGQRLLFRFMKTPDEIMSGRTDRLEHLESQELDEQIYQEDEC
# Summary of the method: as §1
# ELF1 = ELF1 (Homo sapiens, UniProt P32519 1-619)
# ELF1, sequence (P32519 whole entry): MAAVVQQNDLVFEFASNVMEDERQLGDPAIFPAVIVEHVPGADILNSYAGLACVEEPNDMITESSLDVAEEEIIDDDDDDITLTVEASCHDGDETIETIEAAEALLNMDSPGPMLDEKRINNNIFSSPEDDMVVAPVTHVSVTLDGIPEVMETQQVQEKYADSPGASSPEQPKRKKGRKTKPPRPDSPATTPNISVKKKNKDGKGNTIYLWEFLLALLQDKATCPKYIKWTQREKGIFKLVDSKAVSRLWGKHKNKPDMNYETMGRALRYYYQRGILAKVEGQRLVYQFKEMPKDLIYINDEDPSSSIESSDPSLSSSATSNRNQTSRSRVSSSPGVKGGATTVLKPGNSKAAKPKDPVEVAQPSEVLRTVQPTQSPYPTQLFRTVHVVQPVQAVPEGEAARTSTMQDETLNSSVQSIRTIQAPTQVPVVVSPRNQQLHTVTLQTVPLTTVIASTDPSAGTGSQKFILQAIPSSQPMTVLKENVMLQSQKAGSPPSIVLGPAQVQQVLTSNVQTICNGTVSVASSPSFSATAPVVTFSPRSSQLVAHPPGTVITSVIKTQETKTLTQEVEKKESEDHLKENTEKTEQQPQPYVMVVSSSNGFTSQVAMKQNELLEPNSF
# Summary of the method: as §1
# ETV1 = ETV1 (Homo sapiens, UniProt P50549 1-477)
# ETV1, sequence (P50549 whole entry): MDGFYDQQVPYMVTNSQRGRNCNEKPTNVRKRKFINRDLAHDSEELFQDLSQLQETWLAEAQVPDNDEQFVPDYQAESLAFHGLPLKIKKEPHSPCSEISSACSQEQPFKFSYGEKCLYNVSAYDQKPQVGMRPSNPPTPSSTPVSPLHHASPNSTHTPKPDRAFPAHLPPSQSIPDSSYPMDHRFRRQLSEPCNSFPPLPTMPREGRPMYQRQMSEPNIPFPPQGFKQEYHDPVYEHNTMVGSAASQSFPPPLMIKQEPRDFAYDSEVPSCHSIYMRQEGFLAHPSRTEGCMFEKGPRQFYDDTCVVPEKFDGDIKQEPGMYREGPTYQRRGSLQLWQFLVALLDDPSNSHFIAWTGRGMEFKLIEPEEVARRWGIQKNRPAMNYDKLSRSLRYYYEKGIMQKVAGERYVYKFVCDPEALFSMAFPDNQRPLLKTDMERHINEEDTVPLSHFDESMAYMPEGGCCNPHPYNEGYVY
# Summary of the method: as §1
Sequence,binding signal (GABPA),binding signal (ERG),binding signal (EHF),binding signal (SPIB),binding signal (ETV5),binding signal (ELF4),binding signal (ETV3L),binding signal (ETS2),binding signal (ETV7),binding signal (ETV3),binding signal (ELK1),binding signal (ELF3),binding signal (ERF),binding signal (SPDEF),binding signal (ETV6),binding signal (ELF1),binding signal (ETV1)
CGGCTG,"1.03 fold enrichment (6-mer frequency, TF over GST control)","1.04 fold enrichment (6-mer frequency, TF over GST control)","1.05 fold enrichment (6-mer frequency, TF over GST control)","1.03 fold enrichment (6-mer frequency, TF over GST control)","1.01 fold enrichment (6-mer frequency, TF over GST control)","1.12 fold enrichment (6-mer frequency, TF over GST control)","1.02 fold enrichment (6-mer frequency, TF over GST control)","1.07 fold enrichment (6-mer frequency, TF over GST control)","1.1 fold enrichment (6-mer frequency, TF over GST control)","1.01 fold enrichment (6-mer frequency, TF over GST control)",–,–,–,–,–,–,–
GGGAAA,"1.02 fold enrichment (6-mer frequency, TF over GST control)","1.03 fold enrichment (6-mer frequency, TF over GST control)","1.07 fold enrichment (6-mer frequency, TF over GST control)","1.1 fold enrichment (6-mer frequency, TF over GST control)","1.05 fold enrichment (6-mer frequency, TF over GST control)",–,"1.05 fold enrichment (6-mer frequency, TF over GST control)",–,"1.12 fold enrichment (6-mer frequency, TF over GST control)","1.03 fold enrichment (6-mer frequency, TF over GST control)","1.05 fold enrichment (6-mer frequency, TF over GST control)","1.03 fold enrichment (6-mer frequency, TF over GST control)","1.02 fold enrichment (6-mer frequency, TF over GST control)","1.01 fold enrichment (6-mer frequency, TF over GST control)","1.22 fold enrichment (6-mer frequency, TF over GST control)",–,–
GAACTG,–,"1.06 fold enrichment (6-mer frequency, TF over GST control)","1.01 fold enrichment (6-mer frequency, TF over GST control)","1.01 fold enrichment (6-mer frequency, TF over GST control)","1.05 fold enrichment (6-mer frequency, TF over GST control)","1.02 fold enrichment (6-mer frequency, TF over GST control)",–,"1.02 fold enrichment (6-mer frequency, TF over GST control)",–,"1.09 fold enrichment (6-mer frequency, TF over GST control)",–,–,–,–,–,"1.02 fold enrichment (6-mer frequency, TF over GST control)","1.05 fold enrichment (6-mer frequency, TF over GST control)"
GCTAGA,"1.03 fold enrichment (6-mer frequency, TF over GST control)",–,–,–,"1.02 fold enrichment (6-mer frequency, TF over GST control)",–,"1.04 fold enrichment (6-mer frequency, TF over GST control)",–,"1 fold enrichment (6-mer frequency, TF over GST control)",–,–,–,"1.07 fold enrichment (6-mer frequency, TF over GST control)",–,–,"1.01 fold enrichment (6-mer frequency, TF over GST control)",–
